The values below come from the antibiotic and cytotoxicity screens of Wong et al. (2023).

The whole screen tested about 39,000 compounds, of which about 1,500 (3.8%) were called active. The entries come from a sample that favours actives as a whole.

For this experiment, the system named is HSkMC (human skeletal muscle cells). In words: cytotoxicity call (relative viability < 0.9). The note with it: 10 µM.
In the case of `CC(C)NC(=O)Nc1ccc2c(c1)C(=O)N([C@@H](C)CO)C[C@@H](C)[C@@H](CN(C)S(=O)(=O)c1ccc(F)cc1)O2`, the cytotoxicity call is “inactive”.

As for `COc1ccc(NC(=O)Nc2cccc3c2O[C@@H](CN(C)Cc2ccc(-c4ccccc4)cc2)[C@@H](C)CN([C@H](C)CO)C3=O)cc1`, the cytotoxicity call was “inactive”.

On to `C[C@H](CO)N1C[C@H](C)[C@H](CN(C)Cc2ccc(-c3ccccc3)cc2)Oc2ccc(NS(=O)(=O)c3ccc(Cl)cc3)cc2C1=O`, for which the cytotoxicity call is “active”.

In the case of `Nc1ncn([C@@H]2C[C@H](O)[C@@H](CO)O2)c(=O)n1`, the cytotoxicity call is “inactive”.

With `C[C@@H]1CN([C@H](C)CO)C(=O)c2cc(NC(=O)Nc3ccc(F)cc3)ccc2O[C@@H]1CN(C)C(=O)Nc1cccc2ccccc12`, the cytotoxicity call was “active”.

Take `COc1ccc(NC(=O)N2C[C@H](O)COC[C@H]3O[C@H](CC(=O)NC4Cc5ccccc5C4)CC[C@@H]32)cc1`: the cytotoxicity call was “inactive”.

With `C[C@@H]1CN([C@@H](C)CO)C(=O)Cc2cc(NS(=O)(=O)c3ccc(F)cc3)ccc2O[C@@H]1CN(C)Cc1ccc(Oc2ccccc2)cc1`, the cytotoxicity call is “active”.

Regarding `COc1ccccc1C(=O)Nc1ccc2c(c1)C(=O)N(C)[C@@H]1CC[C@H](CC(=O)NCc3ccc(Cl)c(Cl)c3)O[C@@H]1CO2`, the cytotoxicity call is “inactive”.

For the compound `COc1ccccc1[C@@H](NC(=O)C1CCN(CCOc2ccc(Cl)cc2Cl)CC1)c1ccccn1`, the cytotoxicity call is “inactive”.

Consider `COc1ccc(S(=O)(=O)N(C)C[C@@H]2Oc3ccc(NC(=O)c4ccncc4)cc3CC(=O)N([C@H](C)CO)C[C@H]2C)cc1`, for which the cytotoxicity call was “inactive”.

`COc1ccccc1CN(C)C[C@H]1OCc2ccccc2-c2c(n(C)c3ccccc23)C(=O)N([C@@H](C)CO)C[C@H]1C`: the cytotoxicity call is “inactive”.

As for `CC(C)NC(=O)Nc1cccc2c1O[C@H](CN(C)Cc1ccc3c(c1)OCO3)[C@@H](C)CN([C@H](C)CO)C2=O`, the cytotoxicity call is “inactive”.

Turning to `COc1ccc(CCN(C)CCCOc2ccc(S(=O)(=O)c3c(C(C)C)c4ccccc4n3C)cc2)cc1OC`, the cytotoxicity call is “active”.

With `CS(=O)(=O)Nc1ccc2c(c1)[C@@H]1C[C@H](CC(=O)NCc3ccc(-c4ccccc4)cc3)O[C@@H](CO)[C@@H]1O2`, the cytotoxicity call was “inactive”.

As for `CC(C)Nc1ncnc(N)c1[N+](=O)[O-]`, the cytotoxicity call is “inactive”.

As to `O=[N+]([O-])c1cc(N(CCO)CCO)ccc1NCCO`, the cytotoxicity call is “inactive”.

Turning to `CC(CCC(=O)O)C1CCC2C3C(O)CC4CC(O)CCC4(C)C3CCC12C` (centres undefined), the cytotoxicity call was “inactive”.

`CO[C@H]1CN(C)C(=O)c2ccc(NS(C)(=O)=O)cc2OC[C@@H](C)N(C(=O)C2CCCCC2)C[C@H]1C`: the cytotoxicity call was “inactive”.

`COC[C@H]1CNN1C(=O)Nc1c(C)noc1C`: the cytotoxicity call was “inactive”.

Consider `CC(C)(C)S(=O)N1Cc2cc(C(=O)N[C@@H]3CCN(Cc4ccccc4)C3)nc(-c3cccc(C#CCC4CCCC4)c3)c2[C@H]1CCO` (some centres undefined), for which the cytotoxicity call is “active”.

On to `C[C@@H]1CCCCO[C@@H](CN(C)Cc2ccc(C(F)(F)F)cc2)[C@H](C)CN([C@@H](C)CO)C(=O)c2cc(NC(=O)Nc3ccc(C(F)(F)F)cc3)ccc2O1`, for which the cytotoxicity call was “active”.

In the case of `COCCOC(=O)N1C(=O)[C@@]2(c3cc(C#CC4=CCCCC4)ccc31)[C@H](c1ccc(OCCO)cc1)N1[C@H](c3ccccc3)[C@H](c3ccccc3)OC(=O)[C@H]1[C@@H]2C(=O)N1CCc2cc(OC)c(OC)cc2C1`, the cytotoxicity call is “inactive”.

For the compound `C[C@H](CO)N1C[C@H](C)[C@H](CN(C)C)Oc2ccc(NC(=O)Cc3cn(C)c4ccccc34)cc2CC1=O`, the cytotoxicity call was “inactive”.

With `CC(C)Oc1cccc(CC(=O)N2CCC[C@](CC[N+]34CCC(c5ccccc5)(CC3)CC4)(c3ccc(Cl)c(Cl)c3)C2)c1`, the cytotoxicity call was “inactive”.

Consider `C[C@@H]1CN([C@H](C)CO)C(=O)Cc2cc(NC(=O)Nc3ccccc3)ccc2O[C@H]1CN(C)S(C)(=O)=O`, for which the cytotoxicity call was “inactive”.

For the compound `C[C@H]1CN([C@@H](C)CO)C(=O)c2cccc(NS(=O)(=O)c3cn(C)cn3)c2O[C@@H]1CN(C)CC1CCCCC1`, the cytotoxicity call was “inactive”.

`COc1ccc2c3c([nH]c2c1)[C@H](CO)N(C[C@]13CN(C)C1)C(=O)CN1CCOCC1`: the cytotoxicity call was “inactive”.

Take `C=CC(=O)NCCCCNC(=O)C=C`: the cytotoxicity call was “inactive”.

Consider `C[C@@H]1CCCCO[C@@H](CN(C)C(=O)Nc2ccc(F)cc2)[C@@H](C)CN([C@H](C)CO)C(=O)c2cc(NC(=O)CCCN(C)C)ccc2O1`, for which the cytotoxicity call was “inactive”.

As to `Cc1noc(C)c1NC(=O)N(C)C[C@H]1Oc2ccc(NC(=O)NC(C)C)cc2C(=O)N([C@H](C)CO)C[C@@H]1C`, the cytotoxicity call is “inactive”.

`C[C@@H]1CN([C@@H](C)CO)C(=O)c2cccc(NC(=O)c3ccncc3)c2O[C@H]1CN(C)Cc1ccc(-c2ccccc2)cc1`: the cytotoxicity call was “inactive”.

Turning to `CC(C)N(CCOc1c(Br)cc(/C=C/C(=O)NCCCOc2c(Br)cc(CCN(C)C)cc2Br)cc1Br)C(C)C`, the cytotoxicity call was “active”.

For the compound `C[C@H](CO)N1C[C@H](C)[C@@H](CN(C)C(=O)Nc2cccc3ccccc23)Oc2c(NC(=O)C3CCCCC3)cccc2C1=O`, the cytotoxicity call is “inactive”.

`C[C@H]1CCCCO[C@@H](CN(C)Cc2ccc(C(F)(F)F)cc2)[C@@H](C)CN([C@@H](C)CO)C(=O)c2cc(NC(=O)c3ccccc3)ccc2O1`: the cytotoxicity call is “active”.

For `COc1ccc(S(=O)(=O)N(C)C[C@H]2OCCCC[C@@H](C)Oc3ccc(NC(=O)Nc4ccccc4)cc3C(=O)N([C@@H](C)CO)C[C@@H]2C)cc1`, the cytotoxicity call was “inactive”.
